Results reported in PubChem BioAssay (Tox21).
Records with an inconclusive call do not appear. Activity calls are given as the source filed them. The call rests on the fitted dose curve; in most records, active means well fitted curve in the direction sought with a large enough effect in the repeat runs; inconclusive means weak or mixed curves; inactive means no such curve, though single readings can be large; an effect the other way counts as inactive or inconclusive.

Legend:
[1] = qHTS RealTime-Glo MT Cell Viability Assay in HepG2 cells - 40 hour (AID 1224870); further: nearly all actives have a fitted effect of over 50% in size
Outline: (§1)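 Real-time viability: cells seeded at 600 per well together with NanoLuc and cell-permeant prosubstrate, compounds added after 5 h incubation. Luminescence tracked at 0, 8, 16, 24, 32 and 40 h of exposure.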

[2] = A CellTox Green Cytotoxicity Assay to monitor cytotoxicity in HEK293 cells - 40 hour (AID 1224871); further: nearly all actives have a fitted effect of over 45% in size
Outline: (§2)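 Homogeneous no-lysis format: HEK293 cell suspension mixed with CellTox Green reagent, seeded, incubated 5 h at 37 C/5% CO2, then dosed by pintool with compound in DMSO.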

[3] = qHTS RealTime-Glo MT Cell Viability Assay in HEK293 cells - 16 hour (AID 1224872); further: top concentration of the series differs between compounds; nearly all actives have a fitted effect of over 50% in size
Outline: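 HEK293 cells were seeded at 600 cells/well together with NanoLuc luciferase and cell-permeant prosubstrate, preincubated 5 h at 37 C/5% CO2, then given compound in DMSO by pintool. Luminescence from viable-cell prosubstrate reduction was read repeatedly over 40 h.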

[4] = qHTS RealTime-Glo MT Cell Viability Assay in HepG2 cells - 8 hour (AID 1224873); further: nearly all actives have a fitted effect of over 55% in size
Outline: as §1

[5] = qHTS RealTime-Glo MT Cell Viability Assay in HEK293 cells - 40 hour (AID 1224874); conditions: RealTime-Glo luminescence; max response: hits give low values; further: nearly all actives have a fitted effect of over 50% in size
Outline: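 Measured as luminescence from the same continuously cultured HEK293 wells at successive time points (0, 8, 16, 24, 32, 40 h) after compound addition. Reagent present from seeding; dosing at 5 h; incubation 37 C.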

[6] = A CellTox Green Cytotoxicity Assay to monitor cytotoxicity in HEK293 cells - 24 hour (AID 1224875); further: series mostly up to about 77 µM; nearly all actives have a fitted effect of over 45% in size
Outline: as §2

[7] = A CellTox Green Cytotoxicity Assay to monitor cytotoxicity in HepG2 cells - 16 hour (AID 1224876); further: nearly all actives have a fitted effect of over 45% in size
Outline: (§3)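 Fluorescent DNA-binding dye, 600 HepG2 cells/well, 5 h preincubation then compound in DMSO; same plates read at 0–40 h, 37 C.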

[8] = qHTS RealTime-Glo MT Cell Viability Assay in HepG2 cells - 32 hour (AID 1224877); further: nearly all actives have a fitted effect of over 55% in size
Outline: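 HepG2 cells were seeded at 600 cells/well together with NanoLuc luciferase and a cell-permeant prosubstrate, preincubated 5 h at 37 C/5% CO2, then pin-dosed with compounds in DMSO. Nonlytic luminescence from viable cells was read at each time point.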

[9] = A CellTox Green Cytotoxicity Assay to monitor cytotoxicity in HepG2 cells - 24 hour (AID 1224878); further: nearly all actives have a fitted effect of over 45% in size
Outline: as §3

[10] = A CellTox Green Cytotoxicity Assay to monitor cytotoxicity in HepG2 cells - 40 hour (AID 1224879); further: nearly all actives have a fitted effect of over 40% in size
Outline: as §3
On the % scale 0 is the no-effect control and ±100 the full control effect.

CC(C=O)Cc1ccc(C(C)C)cc1 (stereo not drawn)
inactive: Potency [1] | Potency [2] | Potency [3] | outcome [4] | max response [5] 18.5% | Potency [6] | Potency [7] | Potency [8] | Potency [9] | Potency [10]

CN(C)N=Nc1ccccc1
inactive: Potency [1] | Potency [2] | Potency [3] | outcome [4] | max response [5] 15% | Potency [6] | Potency [7] | Potency [8] | Potency [9] | Potency [10]

CC1=CC(C)C(C=O)C(C)C1 (stereo not drawn)
inactive: Potency [1] | Potency [2] | Potency [3] | outcome [4] | max response [5] 4.71% | Potency [6] | Potency [7] | Potency [8] | Potency [9] | Potency [10]

CCOC(=O)[C@H](CCc1ccccc1)N[C@@H](C)C(=O)N1CCC[C@H]1C(=O)O
inactive: Potency [1] | Potency [2] | Potency [3] | outcome [4] | max response [5] -0.439% | Potency [6] | Potency [7] | Potency [8] | Potency [9] | Potency [10]

OCC(O)[C@@H](O)[C@H](O)[C@H](O)CO[C@H]1O[C@H](CO)[C@@H](O)[C@H](O)[C@H]1O (stereo partly drawn)
inactive: Potency [1] | Potency [2] | Potency [3] | outcome [4] | max response [5] -0.563% | Potency [6] | Potency [7] | Potency [8] | Potency [9] | Potency [10]

C=CC(=O)N1CCOCC1
inactive: Potency [1] | Potency [2] | Potency [3] | outcome [4] | max response [5] -1.69% | Potency [6] | Potency [7] | Potency [8] | Potency [9] | Potency [10]

CCCCCCOC(=O)CC(CC(=O)OCCCCCC)(OC(=O)CCC)C(=O)OCCCCCC
inactive: Potency [1] | Potency [2] | Potency [3] | outcome [4] | max response [5] 15.3% | Potency [6] | Potency [7] | Potency [8] | Potency [9] | Potency [10]

CCCCCCC(CCCCCCCCCCC(=O)OCC(COC(C)=O)OC(C)=O)OC(C)=O (stereo not drawn)
inactive: Potency [1] | Potency [2] | Potency [3] | outcome [4] | max response [5] 14.5% | Potency [6] | Potency [7] | Potency [8] | Potency [9] | Potency [10]

CC(O)CN(CCCN(C)C)CCCN(C)C (stereo not drawn)
inactive: Potency [1] | Potency [2] | Potency [3] | outcome [4] | max response [5] -1.59% | Potency [6] | Potency [7] | Potency [8] | Potency [9] | Potency [10]

C(=C(c1ccccc1)c1ccccc1)c1ccccc1
inactive: Potency [1] | Potency [2] | Potency [3] | outcome [4] | max response [5] 7.28% | Potency [6] | Potency [7] | Potency [8] | Potency [9] | Potency [10]

NC(=S)Nc1cccc2ccccc12
inactive: activity change, negative = cytotoxic [1] -4.8% [at 6.97 µM] | cytotoxicity increase [2] 0.339% [at 6.97 µM] | activity change, negative = cytotoxicity [3] 14.8% [at 6.97 µM] | viability change, negative = cytotoxic [4] 2.4% [at 6.97 µM] | max response [5] 16.5% | activity change [6] 0.127% [at 6.97 µM, hits give high values] | cytotoxicity increase [7] 1.42% [at 6.97 µM] | activity change, negative = cytotoxic [8] -0.0723% [at 6.97 µM] | cytotoxicity [9] -1.06% [at 6.97 µM] | cytotoxicity increase [10] 2.43% [at 6.97 µM]

Oc1ccc2c(c1)OC[C@@H](N1CCC(O)(c3ccc(F)cc3)CC1)[C@H]2O
inactive: Potency [1] | Potency [2] | Potency [3] | outcome [4] | max response [5] -13.9% | Potency [6] | Potency [7] | Potency [8] | Potency [9] | Potency [10]

CC(=O)c1ccc(C)cc1
inactive: Potency [1] | Potency [2] | Potency [3] | outcome [4] | max response [5] -0.83% | Potency [6] | Potency [7] | Potency [8] | Potency [9] | Potency [10]

CC(C)(O)c1ccccc1
inactive: Potency [1] | Potency [2] | Potency [3] | outcome [4] | max response [5] -10.8% | Potency [6] | Potency [7] | Potency [8] | Potency [9] | Potency [10]

CCCCC=O
inactive: Potency [1] | Potency [2] | Potency [3] | outcome [4] | max response [5] 2.57% | Potency [6] | Potency [7] | Potency [8] | Potency [9] | Potency [10]

Cn1cnc2c(=O)[nH]c(N)nc21
inactive: Potency [1] | Potency [2] | Potency [3] | outcome [4] | max response [5] 15.1% | Potency [6] | Potency [7] | Potency [8] | Potency [9] | Potency [10]

CC(C)(O)C(=O)c1ccc(OCCO)cc1
inactive: Potency [1] | Potency [2] | Potency [3] | outcome [4] | max response [5] 6.03% | Potency [6] | Potency [7] | Potency [8] | Potency [9] | Potency [10]

O=C(O)C1CCC1
inactive: Potency [1] | Potency [2] | Potency [3] | outcome [4] | max response [5] -0.0608% | Potency [6] | Potency [7] | Potency [8] | Potency [9] | Potency [10]

COc1cc(CCC(C)=O)ccc1O
inactive: Potency [1] | Potency [2] | Potency [3] | outcome [4] | max response [5] -0.231% | Potency [6] | Potency [7] | Potency [8] | Potency [9] | Potency [10]

C=CCOc1nc(OCC=C)nc(OCC=C)n1
inactive: Potency [1] | Potency [2] | Potency [3] | outcome [4] | max response [5] 11.1% | Potency [6] | Potency [7] | Potency [8] | Potency [9] | Potency [10]

CC(C)COC(=O)c1ccccc1O
inactive: Potency [1] | Potency [2] | Potency [3] | outcome [4] | max response [5] 7.83% | Potency [6] | Potency [7] | Potency [8] | Potency [9] | Potency [10]

CCCCCCCCCCCCCCC
inactive: Potency [1] | Potency [2] | Potency [3] | outcome [4] | max response [5] 10.7% | Potency [6] | Potency [7] | Potency [8] | Potency [9] | Potency [10]

CC(CCO)CCCC(C)(C)O (stereo not drawn)
inactive: Potency [1] | Potency [2] | Potency [3] | outcome [4] | max response [5] -6.84% | Potency [6] | Potency [7] | Potency [8] | Potency [9] | Potency [10]

OC1OC[C@@H](O)[C@H](O)[C@H]1O (stereo partly drawn)
inactive: Potency [1] | Potency [2] | Potency [3] | outcome [4] | max response [5] 0.611% | Potency [6] | Potency [7] | Potency [8] | Potency [9] | Potency [10]

O=S(=O)(O)c1ccccc1O
inactive: Potency [1] | Potency [2] | Potency [3] | outcome [4] | max response [5] 8.61% | Potency [6] | Potency [7] | Potency [8] | Potency [9] | Potency [10]

COC(=O)CCCCCCCCC(=O)OC
inactive: Potency [1] | Potency [2] | Potency [3] | outcome [4] | max response [5] 2.88% | Potency [6] | Potency [7] | Potency [8] | Potency [9] | Potency [10]

C=CCOCC(O)CS(=O)(=O)O (stereo not drawn)
inactive: Potency [1] | Potency [2] | Potency [3] | outcome [4] | max response [5] -7.7% | Potency [6] | Potency [7] | Potency [8] | Potency [9] | Potency [10]

CCCC(C)CO (stereo not drawn)
inactive: Potency [1] | Potency [2] | Potency [3] | outcome [4] | max response [5] 8.5% | Potency [6] | Potency [7] | Potency [8] | Potency [9] | Potency [10]

CCO[Si](C)(OCC)OCC
inactive: Potency [1] | Potency [2] | Potency [3] | outcome [4] | max response [5] 3.57% | Potency [6] | Potency [7] | Potency [8] | Potency [9] | Potency [10]

CCCCCCC(=O)OCC
inactive: Potency [1] | Potency [2] | Potency [3] | outcome [4] | max response [5] 14.5% | Potency [6] | Potency [7] | Potency [8] | Potency [9] | Potency [10]

CCCCC1CCCCC(=O)O1 (stereo not drawn)
inactive: Potency [1] | Potency [2] | Potency [3] | outcome [4] | max response [5] 13.6% | Potency [6] | Potency [7] | Potency [8] | Potency [9] | Potency [10]

C#CC(O)CCCCC (stereo not drawn)
inactive: Potency [1] | Potency [2] | Potency [3] | outcome [4] | max response [5] 8.88% | Potency [6] | Potency [7] | Potency [8] | Potency [9] | Potency [10]

CC(C)=CC(=O)O
inactive: Potency [1] | Potency [2] | Potency [3] | outcome [4] | max response [5] 10.8% | Potency [6] | Potency [7] | Potency [8] | Potency [9] | Potency [10]

CC(C)[C@H](N)C(=O)OCCOCn1cnc2c(=O)[nH]c(N)nc21
inactive: Potency [1] | Potency [2] | Potency [3] | outcome [4] | max response [5] 9.28% | Potency [6] | Potency [7] | Potency [8] | Potency [9] | Potency [10]

O=C1CC2(CCCC2)CC(=O)N1
inactive: Potency [1] | Potency [2] | Potency [3] | outcome [4] | max response [5] 3.72% | Potency [6] | Potency [7] | Potency [8] | Potency [9] | Potency [10]

CC(=O)OC(C)(C)C
inactive: Potency [1] | Potency [2] | Potency [3] | outcome [4] | max response [5] 8.31% | Potency [6] | Potency [7] | Potency [8] | Potency [9] | Potency [10]

C[C@H]1O[C@@H](n2cc(F)c(=O)[nH]c2=O)[C@H](O)[C@@H]1O
inactive: Potency [1] | Potency [2] | Potency [3] | outcome [4] | max response [5] 0.654% | Potency [6] | Potency [7] | Potency [8] | Potency [9] | Potency [10]

COc1cc(C(=O)N2CCOCC2)cc(OC)c1OC
inactive: Potency [1] | Potency [2] | Potency [3] | outcome [4] | max response [5] 11.2% | Potency [6] | Potency [7] | Potency [8] | Potency [9] | Potency [10]

O=c1[nH]c2ccccc2c(=O)n1CCCl
inactive: Potency [1] | Potency [2] | Potency [3] | outcome [4] | max response [5] 3.48% | Potency [6] | Potency [7] | Potency [9] | Potency [10]

OC/C=C/c1ccccc1
inactive: Potency [1] | Potency [2] | Potency [3] | outcome [4] | max response [5] 21.7% | Potency [6] | Potency [7] | Potency [8] | Potency [10]
